“And” between values parts separate entries of the source, which are not always exact repeats. Equal values may be shown once. The panel holds about 83,000 compounds, 20% with a hit somewhere; the sample as a whole holds those more often.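 Testing used 96-well plates and a 48-hour single-concentration exposure. Example: -40 means 40% of the starting cells died.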 The source made the active and inactive calls. How the source made its calls: active means growth percent below 10; inactive means the rest.
These molecules were tested on M14 melanoma (assay: NCI-60 one-dose screen, 48 h (100 = growth as untreated, 0 = no growth, -100 = all killed)). Details: 10 µM unless noted.
O=C(Nc1ccc2ccccc2c1)c1cc2ccccc2cc1O was tested, and the growth was 99% (inactive).
For N=C(N)SCc1c2ccccc2c(CSC(=N)N)c2ccccc12, the growth was 68.4% (inactive).
In the case of NNCCc1ccccc1, the growth is reported as 101% (inactive) and 96.1% (inactive).
For Brc1ccc(/C=C(/C2=NCCN2)n2ccc3ccccc32)cc1, the growth was 65.1% (inactive).
C=C(c1ccc(C(=O)O)cc1)c1cc2c(cc1C)C(C)(C)CCC2(C)C was tested, and the growth was 87% (inactive) and 75.5% (inactive).
N=C(N)c1ccc(-c2ccc(-c3ccc(Cl)c(Cl)c3)s2)cc1 was tested, and the growth was 38.1% (inactive).
For C=C(CN1CC=CCC1)[C@@H]1CC[C@]2(COC(C)=O)CC[C@]3(C)[C@H](CC[C@@H]4[C@@]5(C)CC[C@H](O)C(C)(C)[C@@H]5CC[C@]43C)[C@@H]12, the growth was 97.4% (inactive).
For O=[N+]([O-])c1cc(C(F)(F)F)ccc1Sc1ccc(C(F)(F)F)cc1[N+](=O)[O-], the growth was 49% (inactive).
For CCn1cc(C(=O)NN=C2CCCC2)c(=O)c2ccc(C)nc21, the growth was 102% (inactive).
In the case of O=C(Nc1ccc(Cl)c(Cl)c1)Nc1ccc(Cl)c(Cl)c1, the growth is reported as -85.7% (active) and 33.4% (inactive).
Cn1c(=O)c2c(nc(Nc3cc(=O)[nH]c(=O)[nH]3)n2Cc2ccccc2)n(C)c1=O was tested, and the growth was 91.8% (inactive).
For CCOC(=O)c1c(-c2ccc(OC)cc2)c(C#N)c2c(C#N)c(N)nn2c1N, the growth was 34.2% (inactive).
For COc1cc(/C=N/NC(=O)CCN2c3ccccc3Sc3ccccc32)cc(OC)c1OC, the growth was 79.3% (inactive).
In the case of O/N=C(/c1ccccc1)c1ccc2c3c(cccc13)CC2, the growth is reported as 95.3% (inactive) and 90.9% (inactive).
In the case of COc1cc(-c2nc3occn3c2-c2ccnc(NCCCNS(=O)(=O)c3ccc(O)cc3)n2)ccc1F, the growth is reported as 26.2% (inactive).
With CN(C)c1ccc2nc3ccc(=O)cc-3sc2c1 the growth was 9.73% (active) and 7.61% (active).
ON=C1CCCCCCCC1 was tested, and the growth was 102% (inactive) and 101% (inactive).
In the case of [Cu+].[NH-][C@H]1C[N-]C(=O)[C@H]([C@H]2CCN=C(N)N2)[N-]C(=O)/C(=C\NC(N)=O)[N-]C(=O)[C@H](CNC(=O)C[C@@H](N)CCCN)[N-]C(=O)[C@H](CO)[N-]C1=O, the growth is reported as 104% (inactive).
In the case of CC(C)=CCc1cc(O)c(O)c2oc3cc(O)cc(O)c3c(=O)c12, the growth is reported as 63.9% (inactive).
For Cc1ccc(S(=O)(=O)OC[C@@]2(C)CC[C@]3(C)CC[C@]4(C)C(=CC[C@@H]5[C@@]6(C)CCCNC(C)(C)[C@@H]6CC[C@]54C)[C@@H]3C2)cc1, the growth was -68.5% (active).
For COc1cc(C=O)ccc1Oc1ccc([N+](=O)[O-])cc1[N+](=O)[O-], the growth was 102% (inactive).
In the case of COc1cc2ncnc(Nc3ccc(F)c(Cl)c3)c2cc1OCC(=O)N1CCCCC1, the growth is reported as 85.5% (inactive).
For CCN1C(=S)N(CC)C2C1NC(=S)N2/N=C/C=C/c1ccccc1 (stereo not drawn), the growth was 24.8% (inactive).

— PubChem BioAssay (NCI)
